Holding throughout (assay): DAPPL (digital affinity profiling via proximity ligation, sequencing); 10 mM Tris-HCl pH 7.5, 50 mM NaCl, 1 mM DTT, 4% glycerol, room temperature, 30 min; GST-TFs on glutathione beads, 16-mer random dsDNA library, 0.1% formaldehyde crosslink after washing; high values mean tight binding
One test concerns the target T1, FLI1 (Homo sapiens, UniProt Q01543 1-452).
T1 sequence: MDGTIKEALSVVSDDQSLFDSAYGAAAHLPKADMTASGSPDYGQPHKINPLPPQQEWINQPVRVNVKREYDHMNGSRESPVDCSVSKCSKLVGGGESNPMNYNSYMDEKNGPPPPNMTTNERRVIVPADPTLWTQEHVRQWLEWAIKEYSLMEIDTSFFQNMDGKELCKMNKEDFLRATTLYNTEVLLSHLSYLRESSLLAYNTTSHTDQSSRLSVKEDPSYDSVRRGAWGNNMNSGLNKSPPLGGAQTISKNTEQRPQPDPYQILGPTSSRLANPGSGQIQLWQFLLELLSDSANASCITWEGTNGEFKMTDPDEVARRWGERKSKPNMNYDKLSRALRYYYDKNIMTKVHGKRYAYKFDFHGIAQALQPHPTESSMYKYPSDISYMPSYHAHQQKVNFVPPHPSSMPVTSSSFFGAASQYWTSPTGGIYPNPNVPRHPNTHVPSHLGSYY
Conditions: protein: recombinant; tags: N-terminal GST; dsDNA, one strand shown. The method in brief:
(§1)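 Beads coated with glutathione captured GST-fused human transcription factors that had been expressed in yeast, and the factors were then given DNA barcodes and pooled with a tag-only sample. The pools were incubated with 200 nmole of a random double-stranded 16-mer DNA library in Tris/NaCl/DTT/glycerol buffer for 30 min at room temperature, washed, crosslinked with 0.1% formaldehyde and proximity-ligated with BsaI/T4 ligase at 37 °C for 1 h. PCR amplification and Illumina NextSeq500 sequencing came last. Binding signal is each hexamer's read frequency for a factor divided by its frequency for the tag-only sample.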

A further test addresses T2, ELK1 (Homo sapiens, UniProt P19419 1-428).
T2 sequence: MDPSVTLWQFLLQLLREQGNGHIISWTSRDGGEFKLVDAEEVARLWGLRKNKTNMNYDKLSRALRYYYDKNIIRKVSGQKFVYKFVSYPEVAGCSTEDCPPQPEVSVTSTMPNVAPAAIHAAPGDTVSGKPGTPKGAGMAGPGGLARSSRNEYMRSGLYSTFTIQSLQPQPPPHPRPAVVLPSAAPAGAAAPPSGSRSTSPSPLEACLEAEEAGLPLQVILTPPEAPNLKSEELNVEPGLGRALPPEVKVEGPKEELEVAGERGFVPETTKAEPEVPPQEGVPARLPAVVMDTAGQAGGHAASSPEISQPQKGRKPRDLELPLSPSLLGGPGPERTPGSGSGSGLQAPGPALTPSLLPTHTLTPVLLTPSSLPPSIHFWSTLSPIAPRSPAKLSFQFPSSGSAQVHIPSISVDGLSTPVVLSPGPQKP
Conditions: protein: recombinant; tags: N-terminal GST; dsDNA, one strand shown. In outline:
as §1

For the next test, the target named is ELF1 (Homo sapiens, UniProt P32519 1-619). Conditions: protein: recombinant; tags: N-terminal GST; dsDNA, one strand shown. The method in brief: as §1
Chain of ELF1 (P32519 whole entry): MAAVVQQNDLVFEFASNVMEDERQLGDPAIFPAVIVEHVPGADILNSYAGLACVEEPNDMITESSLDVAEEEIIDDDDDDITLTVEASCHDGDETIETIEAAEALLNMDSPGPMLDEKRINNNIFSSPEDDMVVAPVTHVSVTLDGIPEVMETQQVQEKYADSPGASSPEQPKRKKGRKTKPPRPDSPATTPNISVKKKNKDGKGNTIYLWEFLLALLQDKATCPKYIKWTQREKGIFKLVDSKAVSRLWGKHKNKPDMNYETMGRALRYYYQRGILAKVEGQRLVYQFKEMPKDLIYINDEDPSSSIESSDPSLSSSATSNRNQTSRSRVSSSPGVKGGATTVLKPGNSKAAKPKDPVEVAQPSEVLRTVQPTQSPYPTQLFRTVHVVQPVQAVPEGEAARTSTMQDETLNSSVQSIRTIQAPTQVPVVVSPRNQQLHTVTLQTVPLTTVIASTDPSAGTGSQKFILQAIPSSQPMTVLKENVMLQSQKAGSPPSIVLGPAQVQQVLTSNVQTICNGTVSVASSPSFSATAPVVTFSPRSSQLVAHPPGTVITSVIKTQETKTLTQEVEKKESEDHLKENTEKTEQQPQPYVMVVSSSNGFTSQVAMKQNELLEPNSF
In a further test the target is T3, EHF (Homo sapiens, UniProt Q9NZC4 1-300).
T3 sequence: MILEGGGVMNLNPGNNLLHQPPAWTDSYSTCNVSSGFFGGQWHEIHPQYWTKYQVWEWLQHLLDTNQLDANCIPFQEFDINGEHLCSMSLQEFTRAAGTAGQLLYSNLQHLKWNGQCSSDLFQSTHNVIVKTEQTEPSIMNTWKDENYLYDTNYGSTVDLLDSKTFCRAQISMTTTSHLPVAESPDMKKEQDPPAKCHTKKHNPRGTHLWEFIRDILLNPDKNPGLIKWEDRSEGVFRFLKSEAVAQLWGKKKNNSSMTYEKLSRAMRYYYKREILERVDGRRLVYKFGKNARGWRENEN
Conditions: protein: recombinant; tags: N-terminal GST; dsDNA, one strand shown. In outline: as §1

Another test has as its target SPIB (Homo sapiens, UniProt Q01892 1-262). Conditions: protein: recombinant; tags: N-terminal GST; dsDNA, one strand shown. The method in brief:
as §1

A further test addresses T4, ELK3 (Homo sapiens, UniProt P41970 1-407).
T4 sequence: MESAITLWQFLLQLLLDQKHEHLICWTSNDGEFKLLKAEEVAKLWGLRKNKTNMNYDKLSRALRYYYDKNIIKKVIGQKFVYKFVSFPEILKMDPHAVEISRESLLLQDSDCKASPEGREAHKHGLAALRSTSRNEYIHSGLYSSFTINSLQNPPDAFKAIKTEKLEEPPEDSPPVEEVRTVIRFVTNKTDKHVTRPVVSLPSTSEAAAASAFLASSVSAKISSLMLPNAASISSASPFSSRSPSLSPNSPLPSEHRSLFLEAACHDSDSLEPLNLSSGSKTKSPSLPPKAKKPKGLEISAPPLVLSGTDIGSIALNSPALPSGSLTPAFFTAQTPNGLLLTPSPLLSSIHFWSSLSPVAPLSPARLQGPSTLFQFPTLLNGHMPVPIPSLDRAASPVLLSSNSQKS
Conditions: protein: recombinant; tags: N-terminal GST; dsDNA, one strand shown. The method in brief:
as §1

For another test, the target named is ETV5 (Homo sapiens, UniProt P41161 1-510). Conditions: protein: recombinant; tags: N-terminal GST; dsDNA, one strand shown. The method in brief: as §1
Chain of ETV5 (P41161 whole entry): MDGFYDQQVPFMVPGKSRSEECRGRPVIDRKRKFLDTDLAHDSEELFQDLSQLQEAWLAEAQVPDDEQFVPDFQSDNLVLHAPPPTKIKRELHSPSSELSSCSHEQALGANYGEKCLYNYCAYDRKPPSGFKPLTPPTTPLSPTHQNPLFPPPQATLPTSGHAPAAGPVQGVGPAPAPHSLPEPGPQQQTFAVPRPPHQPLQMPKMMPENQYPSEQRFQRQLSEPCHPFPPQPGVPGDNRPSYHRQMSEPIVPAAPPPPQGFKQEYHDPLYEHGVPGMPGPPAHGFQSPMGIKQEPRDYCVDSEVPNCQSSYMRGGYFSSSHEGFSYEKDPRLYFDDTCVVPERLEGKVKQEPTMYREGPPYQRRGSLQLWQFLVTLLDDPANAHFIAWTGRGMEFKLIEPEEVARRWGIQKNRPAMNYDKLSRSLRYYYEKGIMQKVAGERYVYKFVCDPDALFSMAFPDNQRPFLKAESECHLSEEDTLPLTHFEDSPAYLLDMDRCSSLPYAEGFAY
Another test addresses HSF1 (Homo sapiens, UniProt Q00613 1-529). Conditions: protein: recombinant; tags: N-terminal GST; chain copies: 3; dsDNA, one strand shown. In outline:
as §1

In the next test the target is T5, SPIC (Homo sapiens, UniProt Q8N5J4 1-248).
T5 sequence: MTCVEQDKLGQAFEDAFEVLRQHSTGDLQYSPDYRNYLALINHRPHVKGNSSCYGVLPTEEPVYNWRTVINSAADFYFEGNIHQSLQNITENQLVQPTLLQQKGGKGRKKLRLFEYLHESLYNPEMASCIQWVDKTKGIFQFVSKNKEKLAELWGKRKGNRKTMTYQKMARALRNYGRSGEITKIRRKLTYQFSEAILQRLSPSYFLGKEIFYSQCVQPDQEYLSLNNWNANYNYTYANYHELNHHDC
Conditions: protein: recombinant; tags: N-terminal GST; dsDNA, one strand shown. The method in brief: as §1

The next test has as its target ELF4 (Homo sapiens, UniProt Q99607 1-663). Conditions: protein: recombinant; tags: N-terminal GST; dsDNA, one strand shown. In outline:
as §1

The target in the next test is T6, ELK4 (Homo sapiens, UniProt P28324-2 1-405).
T6 sequence: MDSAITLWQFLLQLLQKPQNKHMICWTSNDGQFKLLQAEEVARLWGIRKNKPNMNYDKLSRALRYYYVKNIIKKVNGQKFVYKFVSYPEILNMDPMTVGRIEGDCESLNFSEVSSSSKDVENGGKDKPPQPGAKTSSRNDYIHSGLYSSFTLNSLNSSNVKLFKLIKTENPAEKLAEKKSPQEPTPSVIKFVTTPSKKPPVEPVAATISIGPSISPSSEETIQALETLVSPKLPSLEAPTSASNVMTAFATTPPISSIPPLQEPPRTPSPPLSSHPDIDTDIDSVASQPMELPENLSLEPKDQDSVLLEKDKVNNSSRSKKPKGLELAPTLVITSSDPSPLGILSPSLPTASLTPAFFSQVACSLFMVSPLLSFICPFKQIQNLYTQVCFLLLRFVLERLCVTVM
Conditions: protein: recombinant; tags: N-terminal GST; dsDNA, one strand shown. The method in brief:
as §1

The target in another test is T7, ELF3 (Homo sapiens, UniProt P78545 1-371).
T7 sequence: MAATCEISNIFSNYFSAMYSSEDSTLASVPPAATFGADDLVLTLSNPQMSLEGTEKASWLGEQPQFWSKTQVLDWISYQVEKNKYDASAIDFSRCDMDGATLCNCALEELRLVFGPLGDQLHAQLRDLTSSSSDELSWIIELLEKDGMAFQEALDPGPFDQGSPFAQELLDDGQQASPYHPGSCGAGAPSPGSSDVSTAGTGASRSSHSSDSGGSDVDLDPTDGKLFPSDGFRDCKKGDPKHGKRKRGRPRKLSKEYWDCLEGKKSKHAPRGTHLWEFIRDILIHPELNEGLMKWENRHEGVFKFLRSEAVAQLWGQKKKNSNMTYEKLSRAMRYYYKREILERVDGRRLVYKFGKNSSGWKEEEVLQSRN
Conditions: protein: recombinant; tags: N-terminal GST; dsDNA, one strand shown. In outline:
as §1

In the next test the target is CRX (Homo sapiens, UniProt O43186 1-299). Conditions: protein: recombinant; tags: N-terminal GST; dsDNA, one strand shown. The method in brief: as §1
Chain of CRX (O43186 whole entry): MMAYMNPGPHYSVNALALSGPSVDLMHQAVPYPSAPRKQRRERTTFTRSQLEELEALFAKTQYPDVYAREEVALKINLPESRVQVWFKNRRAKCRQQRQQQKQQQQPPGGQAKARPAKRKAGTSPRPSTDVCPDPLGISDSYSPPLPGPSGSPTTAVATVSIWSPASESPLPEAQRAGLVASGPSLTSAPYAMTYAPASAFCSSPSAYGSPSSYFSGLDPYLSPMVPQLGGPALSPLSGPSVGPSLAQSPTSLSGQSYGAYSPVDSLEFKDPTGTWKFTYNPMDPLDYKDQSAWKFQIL
Another test concerns the target ETV1 (Homo sapiens, UniProt P50549 1-477). Conditions: protein: recombinant; tags: N-terminal GST; dsDNA, one strand shown. In outline:
as §1

Chain of ELF4 (Q99607 whole entry): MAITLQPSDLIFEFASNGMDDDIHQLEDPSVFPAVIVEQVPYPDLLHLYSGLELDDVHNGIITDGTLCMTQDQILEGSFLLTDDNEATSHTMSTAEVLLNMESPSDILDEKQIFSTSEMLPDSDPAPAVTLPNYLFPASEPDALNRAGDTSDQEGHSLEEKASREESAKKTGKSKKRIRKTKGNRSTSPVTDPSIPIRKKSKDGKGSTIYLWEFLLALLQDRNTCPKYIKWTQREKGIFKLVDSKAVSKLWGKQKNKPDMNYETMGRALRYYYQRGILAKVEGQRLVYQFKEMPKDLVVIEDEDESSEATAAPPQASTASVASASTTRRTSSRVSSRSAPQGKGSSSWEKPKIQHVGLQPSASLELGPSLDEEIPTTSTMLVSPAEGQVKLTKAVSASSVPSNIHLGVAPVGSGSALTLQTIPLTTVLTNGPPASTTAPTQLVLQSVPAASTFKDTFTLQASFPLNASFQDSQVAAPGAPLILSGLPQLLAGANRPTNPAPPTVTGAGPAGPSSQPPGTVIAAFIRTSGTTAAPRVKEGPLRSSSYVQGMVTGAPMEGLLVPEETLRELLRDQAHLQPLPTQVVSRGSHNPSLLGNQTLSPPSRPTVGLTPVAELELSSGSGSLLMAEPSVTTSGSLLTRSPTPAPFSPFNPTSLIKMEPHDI
Chain of ETV1 (P50549 whole entry): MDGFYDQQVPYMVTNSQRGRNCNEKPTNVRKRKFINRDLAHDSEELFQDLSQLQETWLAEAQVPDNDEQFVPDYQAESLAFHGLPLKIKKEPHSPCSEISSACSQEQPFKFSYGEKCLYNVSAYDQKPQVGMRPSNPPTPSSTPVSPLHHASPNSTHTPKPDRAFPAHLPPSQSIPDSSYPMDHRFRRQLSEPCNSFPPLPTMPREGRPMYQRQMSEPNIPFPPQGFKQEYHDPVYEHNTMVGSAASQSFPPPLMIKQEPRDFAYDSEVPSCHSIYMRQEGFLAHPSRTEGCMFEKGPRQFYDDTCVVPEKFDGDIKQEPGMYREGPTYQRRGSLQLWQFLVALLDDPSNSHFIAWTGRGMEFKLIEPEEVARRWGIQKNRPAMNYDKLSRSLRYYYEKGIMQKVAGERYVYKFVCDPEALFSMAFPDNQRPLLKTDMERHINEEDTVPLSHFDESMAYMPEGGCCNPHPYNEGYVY
Chain of SPIB (Q01892 whole entry): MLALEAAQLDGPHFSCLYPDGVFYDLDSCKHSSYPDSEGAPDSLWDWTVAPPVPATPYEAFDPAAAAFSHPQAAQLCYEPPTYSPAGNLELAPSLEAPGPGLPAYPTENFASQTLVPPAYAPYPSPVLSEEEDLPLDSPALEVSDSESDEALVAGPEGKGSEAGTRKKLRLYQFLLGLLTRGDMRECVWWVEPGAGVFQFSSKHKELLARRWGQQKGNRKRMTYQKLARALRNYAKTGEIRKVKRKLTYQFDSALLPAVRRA
Chain of HSF1 (Q00613 whole entry): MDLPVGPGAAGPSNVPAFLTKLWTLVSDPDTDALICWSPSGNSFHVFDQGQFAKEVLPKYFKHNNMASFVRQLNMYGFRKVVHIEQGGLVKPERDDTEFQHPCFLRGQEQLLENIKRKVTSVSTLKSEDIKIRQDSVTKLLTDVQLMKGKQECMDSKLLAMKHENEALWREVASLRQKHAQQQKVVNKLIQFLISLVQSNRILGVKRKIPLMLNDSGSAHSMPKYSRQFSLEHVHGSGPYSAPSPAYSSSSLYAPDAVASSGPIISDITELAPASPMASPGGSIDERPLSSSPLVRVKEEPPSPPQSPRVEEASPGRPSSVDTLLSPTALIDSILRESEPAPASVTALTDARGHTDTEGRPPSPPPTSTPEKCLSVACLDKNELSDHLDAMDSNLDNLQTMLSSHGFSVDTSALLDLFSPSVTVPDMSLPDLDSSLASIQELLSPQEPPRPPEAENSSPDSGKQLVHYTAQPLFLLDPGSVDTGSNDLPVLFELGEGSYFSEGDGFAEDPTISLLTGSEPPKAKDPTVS

As to ATCAGC, the binding signal with FLI1 was 1.03 fold enrichment (6-mer frequency, TF over GST control); in the test with ELK1 it was 1.08 fold enrichment (6-mer frequency, TF over GST control); with ELF1, 1.01 fold enrichment (6-mer frequency, TF over GST control); with EHF, 1.02 fold enrichment (6-mer frequency, TF over GST control); with SPIB it was 1.02 fold enrichment (6-mer frequency, TF over GST control); with ELK3, 1.03 fold enrichment (6-mer frequency, TF over GST control). In addition, the binding signal with ETV5 is 1.01 fold enrichment (6-mer frequency, TF over GST control); in the test with HSF1, 1.01 fold enrichment (6-mer frequency, TF over GST control); with SPIC, 1 fold enrichment (6-mer frequency, TF over GST control); with ELF4 it was 1.02 fold enrichment (6-mer frequency, TF over GST control); with ELK4, 1.14 fold enrichment (6-mer frequency, TF over GST control); in the test with ELF3, 1.13 fold enrichment (6-mer frequency, TF over GST control). Moreover, the binding signal with CRX was 1.31 fold enrichment (6-mer frequency, TF over GST control); with ETV1 it was 1.01 fold enrichment (6-mer frequency, TF over GST control).

These data come from paper PMC7862700, “An all-to-all approach to the identification of sequence-specific readers for epigenetic DNA modifications on cytosine”.
